The values below come from the supplement of paper PMC6555819.

This assay deals with PPARg:RXRa IVT, anti-PPARg (NR concentration 270 nM, RXRa partner concentration 90 nM). As to the kind of experiment: PBM binding z-score (relative to random genomic background probes); higher = stronger binding; sequences stand for … in GC…GCGATTGACAGCGTAGAATGAAGG
The procedure, abridged:
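Custom Agilent 4×180K protein-binding microarrays carried double-stranded probes, each with a 34-nt variable region. These regions held direct-repeat seeds, single-nucleotide variants, half-site ablations and random human genomic background sequences. Ligand-free nuclear receptor dimers were incubated on the arrays for 1 h, antibodies against each partner (one per run) detected binding, and scanned fluorescence was regression-normalized. Binding z-scores take the random background probes as reference.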
In the case of GATACAGGGTCAGCTAGAGGCCTGAGTATGGAAA, the PBM binding z-score stood at 1.85.
In turn, CTCGAAAGGTCGTGCTCAGGTGAGCATACCAAAC returned a PBM binding z-score of 2.31.
CGTCCAAGGTCAAAGGTCAGTGAGGAGATGACGG: the PBM binding z-score amounted to 5.57.
GATGCTAGGTCAACTGATGGTCAGCTAAAGCTCG returned a PBM binding z-score of 3.75.
AGATTGAGGTTATTAAGATCAGGGAATTGCGGTC showed a PBM binding z-score of 2.34.
With CGTCCAAGGCCAATGCTAGGTCAGTGAAAGCATT, the PBM binding z-score came out at 0.421.
As for GAAACAGGGTCAAGGCCAGAGTACGCGTATTGAT, the figure is 5.29; as for CCGCCTAGGTCAGGGCCAGTATAGGAGGAACGTT, 1.29.
The sequence CCGAGTAGGTTAGGGGGCATTCAGGCAACGGTGA registered a PBM binding z-score of 4.72.
For ACTCGGAGGACAACGGTCAGAGCTACGCCAGTGA the value was 0.015; for CGTCAAAGTTCAACTAAGGTAACGTACAGCACGC, 2.54; for GCGACTGGGGCATCAGCAGGTTACAATAACTTAA, 3.27.
On to TCTCGGAAGACACGAAAGGTCAGAGCTCGACATC, for which the PBM binding z-score was found to be 1.27.
For TCGAGAAGGTTAGTCGGGGCATTCAGCCAACATA, the PBM binding z-score was 0.682.
As for AGAATGAGGTTATACGTAGATCAGGGAGGAAAGT, the figure is 1.91; as for ATATGTAGGTTATCGGGCCATTCAGTTTGCGCAT, 6.82.
For the sequence TATACAGGGTAAAAGGCCAGAGTACGAATGTCGA, the PBM binding z-score came to 2.88.
As to CCTGCTAGGTAAATGGTCAGCTAAAGCAGCTCGC, the PBM binding z-score was 0.489.
For the sequence TCTAATTGGTCAAAGGTCACACACTCGAAATGCG, the PBM binding z-score is 6.22.
The sequence TCATATAGGTTAATGCTAGGTGAAAGTCCGATCT yielded a PBM binding z-score of 4.12.
TAGCCTAGGTCAGATCGGCCCAGTATACGCTATA showed a PBM binding z-score of 1.85.
In turn, CAAACTAGGTAACAGAGGTCAAAGTCCGTGCGTA registered a PBM binding z-score of 6.88.
